# This is one part of the list. The hit rate among all sequences tested is not known here.
# B1: VH:VL chains; a variant is named by its letters at X, in order (parent)
# chain 1: QVQLVQSGAEVKKPGASVKVSCKASGYTFTDYXMHWVRQAPGQGLEWMGXVNPNXXXTTYNQKFEGRVTMTTDTSTSTAYMELRSLRSDDTAVYYCARXNXLDXWGQGTTVTVSS
# chain 2: DIQMTQSPSSLSASVGDRVTITCSVSSSVSSIYLHWYQQKPGKAPKLLIYSTSNLASGVPSRFSGSGSGTDFTLTISSLQPEDFATYYCQVYSGYPLTFGGGTKVEIK
# Variants of: B1
# Test: yeast display scFab, FACS + sequencing
# Conditions: with MET
# Outline: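 Two magnetic rounds on Protein A beads coated with HGFR-Fc, followed by FACS, were used to enrich a yeast surface scFab library mutated in the heavy-chain CDRs. FACS gated the top 50% antigen-positive cells after 3 h labelling at room temperature with 1 nM HGFR-Fc and anti-Myc in PBSB plus 1% milk. Binding to the antigen was scored positive when a sequence occurred in both antigen-positive samples from deep sequencing and negative when it occurred only in the input.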
row,Variant,antigen binding call
1,FRRRGAWY,binds
2,YRRGGAWY,binds
3,FRTKAAVY,no binding
4,VAGGDDGA,no binding
5,FGGENDGD,no binding
6,VRKRGSSS,binds
7,VRTRGSSS,binds
8,VGGTSSSS,no binding
9,DETGNVWF,no binding
10,VTGEDDAA,no binding
11,DAGGADVA,no binding
12,YRAGDAAD,binds
13,YAARAALD,no binding
14,YRARSALD,binds
15,YREGDAAD,no binding
16,YRARSAAD,binds
17,YRAGSAAD,binds
18,DAGGGYSV,no binding
19,DKEGGSSA,no binding
20,DKTGNDVV,no binding
21,AATRNVGV,no binding
22,YRARSAVD,binds

row,Variant,antigen binding call
1,YAARAAVD,no binding
2,VGGTSDGV,no binding
3,YKGRDALD,binds
4,YKGRDDVA,no binding
5,YKGRDAWD,binds
6,YKGRDAGD,binds
7,YKGRDASD,no binding
8,DKGRSAGD,no binding
9,SGKKAVWV,no binding
10,VEAGDDVY,no binding
11,VTGANDWV,no binding
12,SKGRSDVV,no binding
13,VTGEDAGA,no binding
14,YRERGSAV,binds
15,YRERGAAV,binds
16,VRERGVGV,no binding
17,DTERGSLV,no binding
18,FRERGSAV,binds
19,VRERGSAV,binds
20,VRERGDLV,no binding
21,VTGEADAS,no binding
22,DATGGDVA,no binding

row,Variant,antigen binding call
1,DAGGAAAV,no binding
2,VEEEGDGA,no binding
3,VKEKGAWY,no binding
4,YRGKGAWY,binds
5,YKGKGAWY,binds
6,FKGKGAWY,binds
7,YRGKDAWY,binds
8,AKGGAAVY,no binding
9,AETKGALD,no binding
10,YAGKTAWS,no binding
11,YRGKGAGY,binds
12,YRGKDAAY,binds
13,SKAGDAWY,no binding
14,YRGKDAWS,binds
15,SKGKGAWY,binds
16,SEARSDAV,no binding
17,FRAGGSLY,binds
18,YRKKGALY,binds
19,DRAGDDLY,no binding
20,FRRRGSLY,binds
21,YRRRGSLY,binds
22,VAGTGDWV,no binding

row,Variant,antigen binding call
1,DKREADGA,no binding
2,VEERDAGD,no binding
3,VTEGDAGA,no binding
4,SKTRAFVA,no binding
5,SRGGGVGY,no binding
6,SREAAAVY,no binding
7,SRAGGSLY,binds
8,YRRRGALY,binds
9,DAERDSGV,no binding
10,VRARGAWF,binds
11,YRARDDVF,no binding
12,VRTEDDWF,no binding
13,YRARGAWF,binds
14,YRTGDDVF,no binding
15,YRARGAGF,binds
16,VRGGDDWF,no binding
17,YRARSDVF,binds
18,SEGADAVA chain 1 G106S,no binding
19,VETGNDGA,no binding
20,YRARSAGF chain 1 G108D,no binding
21,VRAGDDVF,no binding
22,YRARSAGF,binds

row,Variant,antigen binding call
1,VGTKGAGF,no binding
2,VRARGAGF,binds
3,DEKKADWA,no binding
4,SEEGTDGV,no binding
5,YRGRGSWY,binds
6,YKGRGYSY,no binding
7,YKTESYWY,no binding
8,YKGRGYWY,binds
9,YRGRGYWY,binds
10,YTEETDGF,no binding
11,SEARSYAV,no binding
12,SKGTDDWV,no binding
13,SAEEDDVY,no binding
14,VTGEDDGS,no binding
15,YRGADFGF,no binding
16,YRGGSAGF,binds
17,YRGASSGF,binds
18,YRGGTFGF,no binding
19,YRGKGAGF,binds
20,YRTGTAGF,binds
